Experimental data published in PubChem BioAssay (EPA / NIEHS).
Activity calls are given as the source filed them. How the source made its calls: active means hit-call score of the fitted dose curve at least 0.9, where 1 is the maximum; inconclusive means response in the unintended direction; inactive means score below 0.9.

Assay: Tanguay_ZF_120hpf_MORT_legacy: (Legacy) Oregon State University Tanguay Lab 120 Hour Post-fertilization zebrafish Assay for Mortality (AID 2283633)
Description: Tanguay_ZF_120hpf_legacy is a whole embryo, multiplexed endpoint assay using zebrafish larvae exposed for 120 hours post fertilization on a 96-well plate.Tanguay_ZF_120hpf_MORT_legacy is one of one assay component(s) measured or calculated from the Tanguay_ZF_120hpf_legacy assay. It is designed to make measurements of embryonic mortality as detected with brightfield microscopy of developing zebrafish embryos.Data from the assay component Tanguay_ZF_120hpf_MORT_legacy was analyzed into 1 assay endpoints. This assay endpoint, Tanguay_ZF_120hpf_MORT_legacy, was analyzed in the positive analysis fitting direction relative to DMSO as the negative control and baseline of activity. Using a type of viability reporter, gain-of-signal activity can be used to understand changes in developmentals as they relate to the whole embryo. To generalize the intended target to other relatable targets, this assay endpoint is annotated to the embryonic mortality intended target family, where the subfamily is embryonic mortality.
Zebrafish husbandry: Tropical 5D wild-type adult zebrafish were housed in at an approximate density of 1000 per 100 gallon tank at the Sinnhuber Aquatic Research Laboratory, Oregon State University, Corvallis, OR. Each tank was kept at standard laboratory conditions of 28C on a 14-h light/10-h dark photoperiod in fish water consisting of reverse osmosis water supplemented with a commercially available salt (Instant Ocean). Spawning funnels were placed into the tanks the night prior, and embryos were collected and staged. To increase bioavailability, the chorion was enzymatically removed using pronase (63.6mg/ml, >/= 3.5U/mg, Sigma-Aldrich: P5147) at 4 hours post fertilization (hpf) using a custom automated dechorionator.Chemical exposures: Six hpf dechorionated embryos were placed 1 embryo per well in a 96-well plate prefilled with 90 ul of EM using automated embryo placement systems (AEPS). Ten microliters of each row of dilution plate 2 was added to 2 exposure plates. The final DMSO concentration used was 0.64% (vol/vol). Thirty-two embryos were also exposed to 5uM trimethyltin chloride (positive control). Plates were sealed to prevent evaporation and foil covered to reduce light exposure and kept in a 28C incubator. Embryos were statically exposed until 120 hpf. At 24 hpf, embryos were assessed for photomotor response using a custom photomotor response analysis tool (PRAT) and for developmental toxicity endpoints (MO24: mortality at 24 hpf, DP: developmental progression, SM: spontaneous movement, and NC: notochord distortion). At 120 hpf, locomotor activity was measured using Viewpoint Zebralab and assessed for 18 endpoints. Zebrafish acquisition and analysis program (ZAAP), a custom program designed to inventory, acquire, and manage zebrafish data, was used to collect developmental endpoints as either present or absent (i.e., binary responses were recorded). If mortality occurred for an embryo (at either 24 or 120 hpf), the non-mortality endpoints were not measured.

| Structure (SMILES) | outcome | AC50 |
| --- | --- | --- |
| Cc1ccc(N)cc1 | inactive |  |
| COP(=S)(OC)SCN1C(=O)c2ccccc2C1=O | inactive |  |
| Cn1cc(-c2ccccc2)c(=O)c(-c2cccc(C(F)(F)F)c2)c1 | inactive |  |
| ClC1=C(Cl)C2(Cl)C3C(Cl)C=CC3C1(Cl)C2(Cl)Cl (stereo not given) | inactive |  |
| O=[N+]([O-])C(Br)(CO)CO | inactive |  |
| CCCCCOC(=O)c1ccccc1C(=O)OCCCCC | inactive |  |
| ClCCOCCCl | inactive |  |
| CCOC(=O)[C@]1(c2ccccc2)Oc2ccccc2[C@@H]1N | inactive |  |
| C[N+](C)(C)CC1CO1 (stereo not given) | inactive |  |
| [O-][Cl+]O | inactive |  |
| CCOc1cccc(C2(N3CCN(c4ccccc4)CC3)CCC(C)CC2)c1 (stereo not given) | inactive |  |
| O=C(O)C1C2CCC(O2)C1C(=O)O (stereo not given) | inactive |  |
| CC(C)COC(=O)c1ccccc1C(=O)OCC(C)C | inactive |  |
| OCCOCCO | inactive |  |
| COc1cc(C=O)cc2c1[C@H](COC(N)=O)[C@]1(OC(C)=O)ON2C[C@H]2[C@@H]1N2C(C)=O | inactive |  |
| CCC12COCN1COC2 | inactive |  |
| CC(C)(OOC(C)(C)c1ccccc1)c1ccccc1 | inactive |  |
| CC(C)(O)c1cnn2c(-c3ccc(F)c(-c4c(F)cccc4C#N)c3)cnc2n1 | inactive |  |
| Nc1ccc(N=Nc2ccccc2)cc1 | inactive |  |
| CC(C)(C)OOC(=O)c1ccccc1 | inactive |  |

| Structure (SMILES) | outcome | AC50 |
| --- | --- | --- |
| [Cl-].[Cl-].[Hg+2] |  | 2.7 µM (active) |
| O=[N+]([O-])c1ccc(Oc2ccc(Cl)cc2Cl)cc1 | inactive |  |
| CCC(C)c1ccc(O)cc1 (stereo not given) | inactive |  |
| O=P(OCCCl)(OCCCl)OCCCl | inactive |  |
| COC(=O)c1ccccc1N | inactive |  |
| Nc1ccc(Cl)cc1N |  | 25.3 µM (active) |
| CC(C)(C)OOC(C)(C)CCC(C)(C)OOC(C)(C)C | inactive |  |
| c1ccc(NNc2ccccc2)cc1 | inactive |  |
| c1ccc(N=Nc2ccccc2)cc1 | inactive |  |
| OCCCl | inactive |  |
| CC(C)N(Cc1ccccc1)C(=O)C(C)(C)C | inactive |  |
| O=C(Nc1ccccc1)c1ccccc1I | inactive |  |
| Nc1ccc(Oc2ccc(N)cc2)cc1 | inactive |  |
| Clc1ccc(C(c2ccc(Cl)cc2)C(Cl)(Cl)Cl)cc1 | inactive |  |
| [As]#[In] | inactive |  |
| Oc1ccccc1Cl | inactive |  |
| Nc1ccc(Cc2ccc(N)cc2)cc1 | inactive |  |
| CCN(CC)N=O | inactive |  |
| Nc1cc(Cl)cc(C(=O)O)c1Cl | inactive |  |
| c1ccc2c(c1)-c1cccc3cccc-2c13 | inactive |  |
